Consider 13 compounds from PubChem BioAssay.

Values joined by “and” are separate entries in the source; they are usually repeats but may differ in a detail not shown here. Identical values can stand only once. More than one record can exist for a structure, and the calls need not agree. Active and inactive are the calls of the source. Unless noted, no rule for the calls is given here.

As usually defined, the viability is a read-out of living cells in per cent, often relative to untreated cells. A word on the inhibition: it is the change of the read-out against control, counted positive when it falls.

Assay [1] in a line: P. berghei load reduction in hepatocytes – cell-based, HepG2, luciferase luminescence, HepG2 viability, primary screen (AID 624349; in the data active = parasite load remaining mostly below about 12%, no sharp cut-off; inactive = mostly above about 10%;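 also: 100% = mean of DMSO negative control wells on the same plate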). The conditions noted are these: P. berghei liver stage in HepG2, luciferase luminescence, concentration not given here; parasite load remaining: stronger effect = lower value; viability: measured here: HepG2 viability without parasites.
The nature of assay [2]: signal quenchers or enhancers, Cy5 substrate/SSB – biochemical, NIH Clinical Collection, E. coli SSB, artefact control for HCV NS3 helicase inhibitor project (AID 743268). To be noted: Cy5-oligo bound E. coli SSB, fluorescence interference.
The subject of assay [3] is Hepatitis C virus NS3 helicase. The experiment in a line: blockers of NS3h binding to DNA – biochemical, fluorescence polarization, NIH Clinical Collection, primary screen (AID 743270). The conditions noted are these: NS3 helicase binding to Cy5-dT15 DNA, stronger effect = higher value, concentration not given here. For orientation: Fluorescence polarisation rises when a labelled molecule tumbles more slowly, as on binding a larger partner.

Assay [4] has as its target Single-stranded DNA-binding protein (Escherichia coli (strain K12)) (UniProt P0AGE0). The experiment in a line: SSB-ssDNA binding inhibitors – biochemical, fluorescence polarization, NIH Clinical Collection, counter-screen for HCV NS3 helicase inhibitor project (AID 743271; in the data active = inhibition above about 28%). To be noted: E. coli SSB-DNA binding, stronger effect = higher value, concentration not given here.
Assay [5] is described as follows: compounds distorting NS3 helicase fluorescence signal – biochemical, NIH Clinical Collection, artefact control for HCV NS3 helicase inhibitor project (AID 743272).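 Also: HCV NS3 helicase with a Cy5 labelled single stranded DNA probe.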 To be noted: fluorescence interference counterscreen, HCV NS3 helicase assay; stronger effect = lower value. Background: A counterscreen serves to expose hits that act by an unwanted route or on another target.
Assay [6] has as its system Neuropilin-2 / VEGF-C interaction (human). The experiment in a line: small molecules blocking Neuropilin-2/VEGF-C interaction – biochemical, microplate binding format, z-score (AID 743281). The conditions noted are these: microplate NRP2/VEGF-C binding assay; stronger effect = lower value.
A short description of assay [7]: Wnt pathway potentiators raising nuclear beta-catenin – imaging, WNT3A-conditioned medium, mouse C2C12, NPC library, primary screen (AID 1117326; in the data active = nuclear beta-catenin stimulation mostly above about 4.2%, no sharp cut-off; inactive = mostly below about 10%). To be noted: stronger effect = higher value.

As to `Cc1nc2ccc(CN(C)c3ccc(C(=O)N[C@@H](CCC(=O)O)C(=O)O)s3)cc2c(=O)[nH]1`, the parasite load remaining in assay [1] is 12.1% (inactive). Moreover, in assay [1], the viability was found to be 89.6%. The fluorescence ratio in assay [2] and in assay [5] was 0.88 (inactive) each time. Moreover, the results for the inhibition in assay [3] and in assay [4] were -4.59% (inactive) and 17.7% (inactive), respectively. In addition, the compound was classed as inactive in assay [6]. Also, the nuclear beta-catenin stimulation is 61.4% (active) in assay [7] (at 10 µM) and 62.4% in assay [7] (stimulation, at 2 µM).

On to `COc1cc2c(cc1OC)C(=O)C(CC1CCN(Cc3ccccc3)CC1)C2` (stereo not given), for which the parasite load remaining in assay [1] is 49.6% (inactive) and 67.4% (inactive). Also, in assay [1], the viability was 93.5% and 63.1%. Further, the results for the fluorescence ratio in assay [2] and in assay [5] were 1.07 (inactive) and 1.04 (inactive), respectively. Further, the results for the inhibition in assay [3] and in assay [4] were 1.98% (inactive) and 1.44% (inactive), respectively. Further, the z-score in assay [6] was 0.0126 (inactive). Besides, the nuclear beta-catenin stimulation in assay [7] (at 10 µM) was -1% (inactive); in assay [7] (stimulation, at 2 µM) it was -0.2%.

As for `CCOC(=O)[C@H](CCc1ccccc1)N[C@@H](C)C(=O)N1[C@H](C(=O)O)C[C@@H]2CCC[C@@H]21`, the fluorescence ratio in assay [2] is 1.01 (inactive) and 1.04 (inactive); in assay [5] it was 0.79 (active) and 1.02 (inactive). The inhibition in assay [3] is -1.98% (inactive) and -3.18% (inactive); in assay [4], -0.1% (inactive) and -0.48% (inactive). Further, in assay [6], the z-score is -0.497 (inactive). For the same compound, the nuclear beta-catenin stimulation in assay [7] (at 10 µM) was 0.8% (inactive); in assay [7] (stimulation, at 2 µM) it was 1.9%.

In the case of `CC(=O)Oc1ccccc1C(=O)Nc1ncc([N+](=O)[O-])s1`, the parasite load remaining in assay [1] was 0.07% (inactive). Further, the viability in assay [1] stood at 55.1%. Besides, the fluorescence ratio in assay [2] and in assay [5] was 1 (inactive) throughout. Moreover, the inhibition was 2.77% (inactive) in assay [3] and 4.52% (inactive) in assay [4]. In addition, the z-score in assay [6] was -0.0903 (inactive). Besides, the nuclear beta-catenin stimulation in assay [7] (at 10 µM) is 13.9% (inactive); in assay [7] (stimulation, at 2 µM), 2%.

For `OCc1cccnc1`, the parasite load remaining in assay [1] is 56.9% (inactive). Further, the viability in assay [1] is 66.4%. The fluorescence ratio in assay [2] was 0.93 (inactive); in assay [5] it was 0.87 (inactive). Besides, the inhibition in assay [3] is -1.09% (inactive); in assay [4], -1.18% (inactive). In addition, the z-score in assay [6] was -0.624 (inactive). The nuclear beta-catenin stimulation in assay [7] (at 10 µM) is 0.5% (inactive); in assay [7] (stimulation, at 2 µM), 1%.

As for `O=C(NCCO[N+](=O)[O-])c1cccnc1`, the parasite load remaining in assay [1] is 31.4% (inactive) and 90.9% (inactive) and 44.6% (inactive). Besides, the viability in assay [1] is 48.5% and 74.2% and 98.5%. Also, the fluorescence ratio was 1.04 (inactive) in assay [2] and 1.02 (inactive) in assay [5]. Further, the inhibition in assay [3] was 1.19% (inactive); in assay [4], 0.67% (inactive). The z-score in assay [6] was -0.101 (inactive). Moreover, the nuclear beta-catenin stimulation in assay [7] (at 10 µM) is -0.4% (inactive); in assay [7] (stimulation, at 2 µM) it was -0.5%.

Turning to `CCCN[C@H]1CCc2nc(N)sc2C1`, in assay [1], the parasite load remaining is 115% (inactive) and 91.5% (inactive) and 28.8% (inactive). The viability in assay [1] was 75% and 71% and 70.5%. Moreover, the fluorescence ratio is 1.02 (inactive) in assay [2]; 0.97 (inactive) and 1 (inactive) in assay [5]. The inhibition in assay [3] was -0.4% (inactive); in assay [4] it was -1.64% (inactive) and 0.67% (inactive). For the same compound, the z-score in assay [6] was -0.903 (inactive) and 0.751 (inactive). Further, the nuclear beta-catenin stimulation in assay [7] (at 10 µM) is 0.9% (inactive); in assay [7] (stimulation, at 2 µM), 0.5%.

For the compound `C[C@@H]1CN(CCCn2c3ccccc3c3ccccc32)C[C@H](C)N1`, the parasite load remaining in assay [1] is 35.7% (inactive). Also, in assay [1], the viability came to 37.6%. Also, the fluorescence ratio in assay [2] and in assay [5] was 0.94 (inactive) in each case. The inhibition in assay [3] was -6.33% (inactive); in assay [4] it was 1.18% (inactive). The z-score in assay [6] is -0.119 (inactive). For the same compound, the nuclear beta-catenin stimulation in assay [7] (at 10 µM) is 6.5% (inactive); in assay [7] (stimulation, at 2 µM) it was 4.9%.

In the case of `O=C1[C@H]2CCCC[C@H]2C(=O)N1CCCCN1CCN(c2nsc3ccccc23)CC1`, in assay [1], the parasite load remaining is 42.7% (inactive). Further, the viability in assay [1] is 60.1%. For the same compound, the figures for the fluorescence ratio in assay [2] and in assay [5] were 1 (inactive) and 0.96 (inactive), respectively. Moreover, the results for the inhibition in assay [3] and in assay [4] were 0.4% (inactive) and -2.41% (inactive), respectively. Moreover, the z-score in assay [6] was -0.553 (inactive). Also, the nuclear beta-catenin stimulation in assay [7] (at 10 µM) was 10.9% (inactive); in assay [7] (stimulation, at 2 µM), 1%.

Consider `CC(C)(O)c1ccccc1CC[C@@H](SCC1(CC(=O)O)CC1)c1cccc(/C=C/c2ccc3ccc(Cl)cc3n2)c1`, for which the parasite load remaining in assay [1] is 105% (inactive) and 55% (inactive). For the same compound, the viability in assay [1] is 73.6% and 151%. Further, the fluorescence ratio in assay [2] is 0.98 (inactive); in assay [5], 1.03 (inactive). Further, the inhibition in assay [3] is 6.73% (inactive); in assay [4], 4.52% (inactive). In addition, the z-score in assay [6] was -0.15 (inactive). Besides, the nuclear beta-catenin stimulation is 9.7% (inactive) in assay [7] (at 10 µM) and -0.2% in assay [7] (stimulation, at 2 µM).

Take `CC(C)[C@H](N)C(=O)OCCOCn1cnc2c(=O)[nH]c(N)nc21`: the parasite load remaining in assay [1] is 172% (inactive) and 103% (inactive) and 32.5% (inactive). Besides, in assay [1], the viability was 88% and 76.1% and 74%. The fluorescence ratio is 1.06 (inactive) in assay [2] and 1.03 (inactive) in assay [5]. For the same compound, the figures for the inhibition in assay [3] and in assay [4] were -4.36% (inactive) and -4.72% (inactive), respectively. In addition, the call in assay [6] was inactive. Moreover, the nuclear beta-catenin stimulation in assay [7] (at 10 µM) is 0.1% (inactive); in assay [7] (stimulation, at 2 µM), 2.1%.

As to `CN1CCN(C2=Nc3cc(F)ccc3Cc3ccccc32)CC1`, the parasite load remaining in assay [1] was 91.4% (inactive) and 40.9% (inactive). The viability in assay [1] was 62.6% and 67%. For the same compound, the fluorescence ratio was 0.91 (inactive) in assay [2] and 0.9 (inactive) in assay [5]. For the same compound, the inhibition in assay [3] was -1.97% (inactive); in assay [4], 1.97% (inactive). Also, the z-score in assay [6] was -0.511 (inactive). For the same compound, the nuclear beta-catenin stimulation in assay [7] (at 10 µM) was -1.1% (inactive); in assay [7] (stimulation, at 2 µM) it was -3%.

With `CC(=O)OCC(=O)NCCCOc1cccc(CN2CCCCC2)c1`, in assay [1], the parasite load remaining is 165% (inactive) and 103% (inactive) and 34.4% (inactive). Moreover, the viability in assay [1] is 104% and 78.4% and 85%. Moreover, the fluorescence ratio in assay [2] is 1.04 (inactive); in assay [5], 1.02 (inactive). The inhibition in assay [3] is -0.4% (inactive); in assay [4], -0.1% (inactive). Also, the z-score in assay [6] was -0.306 (inactive). Further, the nuclear beta-catenin stimulation in assay [7] (at 10 µM) is 1.8% (inactive); in assay [7] (stimulation, at 2 µM), 0.4%.
